Some test systems named below: DU-145 prostate; K-562 leukemia; MDA-MB-231 breast; RXF 393 renal; SF-268 CNS; SF-539 CNS; UACC-257 melanoma; M14 melanoma; HCT-15 colon; HT29 colon; SNB-75 CNS; SNB-19 CNS; U251 CNS; PC-3 prostate; SK-MEL-5 melanoma; UACC-62 melanoma; LOX IMVI melanoma; SK-MEL-28 melanoma; MALME-3M melanoma; SF-295 CNS.
What all share (experiment): NCI-60 one-dose screen, 48 h (100 = growth as untreated, 0 = no growth, -100 = all killed)
Conditions in all cases: 10 µM unless noted

Our source for the growth values is PubChem BioAssay (NCI).

Compounds without any hit were thinned out: in the full panel of roughly 83,000, 20% have a hit.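 Growth was measured after 48 h exposure to one concentration of compound in 96-well plates. Values under 10 count as active.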 Values without a mark were called inactive. Activity calls are given as the source filed them.

Turning to `O=C(O)c1ccccc1N=Cc1ccccc1`, the growth with DU-145 prostate is 108%; with K-562 leukemia, 99.2%; in the assay with MDA-MB-231 breast, 109%; in the assay with RXF 393 renal, 132%; with SF-268 CNS it was 109%; in the assay on SF-539 CNS, 101%. For the same molecule, the growth in the assay on UACC-257 melanoma was 113%; in the assay with M14 melanoma, 109%; with HCT-15 colon it was 111%; with HT29 colon it was 108%; in the assay on SNB-75 CNS, 119%; in the assay on SNB-19 CNS, 112%. The growth in the assay on U251 CNS is 106%; with PC-3 prostate, 87.6%; in the assay on SK-MEL-5 melanoma, 116%; in the assay on UACC-62 melanoma, 119%; with LOX IMVI melanoma it was 92.6%; in the assay with SK-MEL-28 melanoma, 129%.

Turning to `NC(N)=N/N=C\c1cccc(OCc2ccccc2)c1`, the growth was 101% with DU-145 prostate; 27.1% in the assay with K-562 leukemia; 85.8% in the assay on MALME-3M melanoma; 76% with MDA-MB-231 breast; 62.1% in the assay with RXF 393 renal; 85.1% with SF-295 CNS. Besides, the growth in the assay with SF-539 CNS is 77.5%; in the assay with UACC-257 melanoma it was 70.8%; with M14 melanoma, 59.7%; in the assay on HCT-15 colon, 45%; in the assay on HT29 colon, 1.4% (active); in the assay on SNB-75 CNS it was 63.8%. Besides, the growth in the assay with SNB-19 CNS is 83.2%; in the assay on U251 CNS it was 23.3%; in the assay with PC-3 prostate it was 71.5%; in the assay on SK-MEL-5 melanoma, 33%; in the assay on UACC-62 melanoma, 84.9%; in the assay on LOX IMVI melanoma, 51%. Also, the growth in the assay with SK-MEL-28 melanoma was 86%.

With `NC(N)=N/N=C\c1ccc(OCc2ccccc2)cc1`, the growth in the assay with DU-145 prostate was 87.4%; in the assay with K-562 leukemia it was 36%; in the assay with MALME-3M melanoma it was 91.5%; in the assay with MDA-MB-231 breast, 66.1%; in the assay with RXF 393 renal, -3.77% (active); in the assay with SF-295 CNS, 99%. The growth in the assay with SF-539 CNS was 87.7%; in the assay with UACC-257 melanoma it was 90.4%; with M14 melanoma, 81.5%; with HCT-15 colon it was 35.7%; in the assay with HT29 colon, 16.6%; in the assay on SNB-75 CNS, 43.9%. Besides, the growth in the assay on SNB-19 CNS was 70.9%; in the assay on U251 CNS, 45.7%; with PC-3 prostate, 70.7%; in the assay with SK-MEL-5 melanoma, -13% (active); with UACC-62 melanoma, 78.2%; with LOX IMVI melanoma, 59.6%. For the same molecule, the growth in the assay with SK-MEL-28 melanoma was 87.8%.

As to `O=C(Nc1ccccc1Cl)Oc1ccc2ccccc2c1`, the growth in the assay with DU-145 prostate is 107%; with K-562 leukemia, 85.3%; in the assay with MDA-MB-231 breast it was 88.7%; in the assay on RXF 393 renal it was 99.6%; in the assay with SF-268 CNS it was 101%; in the assay with SF-539 CNS, 92.5%. The growth in the assay on UACC-257 melanoma is 93.5%; in the assay with M14 melanoma it was 101%; with HCT-15 colon it was 99.2%; with HT29 colon it was 98.9%; with SNB-75 CNS, 83.7%; in the assay with SNB-19 CNS, 98.3%. In addition, the growth was 103% in the assay with U251 CNS; 102% in the assay on PC-3 prostate; 110% in the assay with SK-MEL-5 melanoma; 91.8% in the assay with UACC-62 melanoma; 95.1% in the assay on LOX IMVI melanoma; 106% with SK-MEL-28 melanoma.

Turning to `COc1cc2c(cc1OC)C(=O)OC2`, the growth in the assay with DU-145 prostate is 109%; with K-562 leukemia, 118%; with MALME-3M melanoma, 124%; in the assay with MDA-MB-231 breast, 102%; in the assay with SF-268 CNS, 100%; with SF-295 CNS it was 102%. Also, the growth is 97% in the assay with SF-539 CNS; 13.3% in the assay with UACC-257 melanoma; 119% with M14 melanoma; 119% in the assay on HCT-15 colon; 109% with HT29 colon; 78.7% with SNB-75 CNS. The growth with SNB-19 CNS is 113%; in the assay on U251 CNS it was 106%; with PC-3 prostate, 125%; in the assay with SK-MEL-5 melanoma, 99.4%; in the assay with UACC-62 melanoma, 97.6%; in the assay on LOX IMVI melanoma, 109%. Moreover, the growth in the assay with SK-MEL-28 melanoma is 147%.

`CCc1ccc2c(c1)N(CCO)C1=C(C(=O)OC1)C2c1cccc(Br)c1` (stereo unspecified): the growth is 12% in the assay with DU-145 prostate; 14.8% in the assay on K-562 leukemia; 34.9% with MDA-MB-231 breast; 10.9% with RXF 393 renal; 47.2% in the assay with SF-268 CNS; -19.3% (active) with SF-295 CNS. Moreover, the growth in the assay on SF-539 CNS is -8.23% (active); with UACC-257 melanoma, 63.4%; in the assay with M14 melanoma it was 10.8%; in the assay on HCT-15 colon it was 26.3%; in the assay on HT29 colon, 3.88% (active); with SNB-75 CNS, 2.55% (active). The growth was 37.9% in the assay on SNB-19 CNS; 24% in the assay with U251 CNS; 30.1% with PC-3 prostate; 35.5% in the assay with UACC-62 melanoma; 42.2% with LOX IMVI melanoma; 49% in the assay with SK-MEL-28 melanoma.

For the molecule `COc1ccc(Nc2ncccc2C(=O)NCc2cn(Cc3cc(OC)cc(OC)c3)nn2)cc1`, the growth is 95.2% in the assay on DU-145 prostate; 84.3% in the assay with K-562 leukemia; 105% in the assay on MDA-MB-231 breast; 96.1% in the assay on RXF 393 renal; 87.2% in the assay with SF-268 CNS; 90.3% in the assay on SF-539 CNS. Further, the growth in the assay with UACC-257 melanoma is 98.1%; in the assay with M14 melanoma it was 98.7%; in the assay with HCT-15 colon, 104%; in the assay on HT29 colon, 97.8%; with SNB-75 CNS, 81.7%; in the assay on SNB-19 CNS, 106%. For the same molecule, the growth in the assay with U251 CNS is 98.6%; with PC-3 prostate, 90.9%; in the assay on SK-MEL-5 melanoma it was 97.6%; with UACC-62 melanoma, 97.1%; with LOX IMVI melanoma, 96.5%; in the assay on SK-MEL-28 melanoma, 113%.

On to `Oc1ccc(-c2cnc(-c3ccccc3)[nH]2)c(O)c1`, for which the growth in the assay on DU-145 prostate was 157%; in the assay with K-562 leukemia it was 94.7%; with MALME-3M melanoma, 76.5%; in the assay with MDA-MB-231 breast, 92.1%; with SF-268 CNS, 100%; with SF-539 CNS, 107%. For the same molecule, the growth is -22.6% (active) in the assay on UACC-257 melanoma; 119% with M14 melanoma; 107% with HCT-15 colon; 120% in the assay with HT29 colon; 94.2% in the assay on SNB-75 CNS; 98% in the assay with SNB-19 CNS. Also, the growth was 110% in the assay on U251 CNS; 100% in the assay on PC-3 prostate; 105% in the assay on SK-MEL-5 melanoma; 85.6% in the assay on UACC-62 melanoma; 105% in the assay on LOX IMVI melanoma; 105% with SK-MEL-28 melanoma.

For `COc1ccc(/C=C2\CCCC3=C2N=C2SC(C)=NN2C3c2ccc(OC)c(OC)c2)cc1OC` (stereo unspecified), the growth is 16.1% with DU-145 prostate; 14.5% in the assay with K-562 leukemia; 28.6% with MDA-MB-231 breast; 40.4% in the assay on RXF 393 renal; 39% with SF-268 CNS; 25.3% in the assay on SF-295 CNS. The growth with SF-539 CNS was 6.88% (active); in the assay with UACC-257 melanoma, 51.9%; in the assay on M14 melanoma it was 19.8%; with HCT-15 colon, 28.3%; in the assay with HT29 colon it was 4.84% (active); in the assay on SNB-75 CNS, 27.7%. The growth with SNB-19 CNS was 45%; in the assay on U251 CNS it was 15.5%; with PC-3 prostate it was 40%; in the assay on SK-MEL-5 melanoma, 24.2%; with UACC-62 melanoma, 34.6%; with LOX IMVI melanoma, 1.41% (active). Besides, the growth with SK-MEL-28 melanoma was 58.9%.
